Experimental data: the supplement of paper PMC10646978
± gives the standard deviation.

Assays:
Conditions in all cases: modulator concentration 10 µM
[1] = test system: RAW-Dual (murine macrophage reporter line); assay: NF-kB reporter (SEAP) activity fold change vs agonist alone; higher = enhanced NF-kB activity
Method in brief: (§1)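 Overnight stimulation with a PRR agonist followed pre-incubation for 1 hour at 37 °C with compound at 10 μM final. This was done in RAW-Dual murine macrophage reporter cells seeded at 50 000 per well in 384-well plates. NF-κB (SEAP, QUANTI-Blue absorbance at 620 nm) and IRF (Lucia luciferase, QUANTI-Luc luminescence) were read from the supernatant. Each reporter's fold change relative to the mean agonist-only control on the same plate was averaged over replicate plates.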

[2] = test system: RAW-Dual (murine macrophage reporter line); assay: IRF reporter (Lucia luciferase) activity fold change vs agonist alone; higher = enhanced IRF activity
Method in brief: as §1

[3] = test system: RAW-Dual (murine macrophage reporter line); assay: viability score (confluency relative to resting cells, overnight) (fraction); higher = more viable, active = viable (0.7 or more)
Method in brief: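 Confluency was the readout: RAW-Dual macrophages were imaged with IncuCyte after an overnight exposure to compound at 10 μM final. IncuCyte software produced two masks over all imaged wells. The viability score expresses confluency against resting cells, and both masks had to exceed 70% of resting cells for a compound to meet the cutoff.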

[4] = agonist: CpG ODN 1826 0.5 ug/mL

| Structure (SMILES) | NF-kB reporter [1, 4] | NF-kB reporter ([1]; agonist: LPS 0.1 ug/mL) | NF-kB reporter ([1]; agonist: MPLA […]) | IRF reporter ([2]; agonist: 3'3'-cGAMP 10 ug/mL) | IRF reporter ([2]; agonist: LPS 0.1 ug/mL) | IRF reporter ([2]; agonist: MPLA […]) | viability score [3] |
| --- | --- | --- | --- | --- | --- | --- | --- |
| COc1cccc(NC(=O)CN(c2cccc(Br)c2)S(C)(=O)=O)c1 | 0.906 ± 0.085 | 0.998 ± 0.074 | 0.919 ± 0.036 | 0.848 ± 0.092 | 0.937 ± 0.11 | 0.876 ± 0.078 | 0.998 (active) |
| COC(=O)C1=C(C)N(C)C(C)=C(C(=O)OC)C1c1ccc(-c2ccccc2)cc1 | 0.873 ± 0.069 | 0.943 ± 0.057 | 0.939 ± 0.06 | 0.989 ± 0.03 | 1.06 ± 0.16 | 0.905 ± 0.19 | 1 (active) |
| CCc1c(C)nc(-n2nc(C)cc2NC(=O)CSCc2ccccc2)[nH]c1=O | 0.901 ± 0.056 | 0.603 ± 0.082 | 0.885 ± 0.038 | 0.973 ± 0.065 | 1.22 ± 0.078 | 1.07 ± 0.099 | 1.02 (active) |
| Cc1nn2c(=O)c(Cc3ccccc3)c(C)[nH]c2c1-c1ccccc1 | 0.777 ± 0.068 | 0.878 ± 0.082 | 1.06 ± 0.11 | 1.09 ± 0.057 | 1.26 ± 0.074 | 1.36 ± 0.11 | 1 (active) |
| Cc1ncc(CC(=O)N2CCC(c3ccccc3F)S(=O)(=O)CC2)s1 (stereo not drawn) | 0.93 ± 0.041 | 0.961 ± 0.1 | 0.959 ± 0.053 | 0.983 ± 0.074 | 0.985 ± 0.14 | 0.998 ± 0.27 | 1.01 (active) |
| CC1Cc2ccccc2N1C(=O)C1CCCN1S(=O)(=O)c1ccc(Cl)cc1 (stereo not drawn) | 0.835 ± 0.043 | 0.905 ± 0.12 | 1.27 ± 0.25 | 1.01 ± 0.061 | 1.22 ± 0.18 | 1.47 ± 0.52 | 0.97 (active) |
| O=c1ccn([C@@H]2O[C@H](CO)[C@@H](O)[C@H]2O)c(=O)[nH]1 | 1.05 ± 0.087 | 0.912 ± 0.045 | 1.05 ± 0.059 | 1.09 ± 0.066 | 0.985 ± 0.032 | 0.919 ± 0.1 | 0.998 (active) |
| CCCC(=O)OCOC(=O)C1=C(C)NC(C)=C(C(=O)OC)C1c1cccc(Cl)c1Cl (stereo not drawn) | 0.752 ± 0.068 | 0.888 ± 0.064 | 1.07 ± 0.11 | 0.995 ± 0.048 | 1.18 ± 0.14 | 1.16 ± 0.16 | 1 (active) |
| NCCCCC(=O)O.O=C1c2ccccc2C(=O)C1[N+](=O)[O-] | 0.788 ± 0.16 | 0.975 ± 0.076 | 0.843 ± 0.1 | 0.929 ± 0.025 | 1.13 ± 0.16 | 1.31 ± 0.13 | 1 (active) |
| CCCCCCCCCCCCCCCCOc1nc2ccc(C)cc2c(=O)o1 | 1.1 ± 0.32 | 1.09 ± 0.057 | 0.961 ± 0.13 | 0.921 ± 0.034 | 1.27 ± 0.15 | 1.08 ± 0.23 | 1 (active) |
| Cc1cc(C(=O)N2CCC(Oc3cccc4cccnc34)CC2)c(C)o1 | 1.1 ± 0.073 | 1.1 ± 0.12 | 0.81 ± 0.066 | 1.02 ± 0.092 | 1.07 ± 0.15 | 1.07 ± 0.23 | 1.01 (active) |
| CNCCC=C1c2ccccc2CCc2ccccc21.Cl | 0.45 ± 0.07 | 1.14 ± 0.21 | 1.8 ± 0.13 | 0.41 ± 0.014 | 1.11 ± 0.24 | 1.99 ± 0.4 | 0.293 (inactive) |
| CC(=O)OCC(=O)NCCCOc1cccc(CN2CCCCC2)c1.Cl | 1.14 ± 0.19 | 1.21 ± 0.23 | 0.924 ± 0.056 | 0.951 ± 0.039 | 1.42 ± 0.13 | 1.11 ± 0.1 | 0.99 (active) |
| Cc1noc(C)c1CCC(=O)N1CCCC(c2nnc(C(F)(F)F)o2)C1 (stereo not drawn) | 0.991 ± 0.12 | 1.06 ± 0.087 | 0.923 ± 0.042 | 0.988 ± 0.082 | 1.12 ± 0.1 | 1.02 ± 0.077 | 1.01 (active) |
| CCOCC(=O)Nc1ccc(N2CCCCC2=O)c(C)c1 | 0.884 ± 0.11 | 0.79 ± 0.11 | 0.828 ± 0.16 | 0.899 ± 0.12 | 1.06 ± 0.14 | 1 ± 0.3 | 0.93 (active) |
| CCC(CNC(=O)Cc1c(F)cccc1Cl)(OC)c1ccccc1 (stereo not drawn) | 0.854 ± 0.06 | 0.911 ± 0.091 | 1.06 ± 0.062 | 0.955 ± 0.074 | 1.09 ± 0.2 | 1.17 ± 0.37 | 0.825 (active) |
| Cc1ccc(-n2ncc3c(SCC(=O)NC(C)(C)C)ncnc32)c(C)c1 | 1.01 ± 0.082 | 1.16 ± 0.1 | 1.05 ± 0.047 | 0.644 ± 0.026 | 0.95 ± 0.048 | 1.22 ± 0.18 | 0.996 (active) |
| COC(=O)CCS(=O)(=O)c1ccc2ccccc2c1 | 0.886 ± 0.055 | 1.01 ± 0.1 | 1.05 ± 0.091 | 1.08 ± 0.059 | 1.31 ± 0.16 | 1.06 ± 0.095 | 0.995 (active) |
| CC(C)(O)CNC(=O)c1cccc([N+](=O)[O-])c1 | 0.928 ± 0.074 | 0.96 ± 0.11 | 0.954 ± 0.058 | 0.811 ± 0.12 | 0.971 ± 0.15 | 0.979 ± 0.23 | 0.995 (active) |
| Cc1ccc(-n2nnc3c(=O)n(CC(=O)N4CC(C)OC(C)C4)cnc32)cc1Cl (stereo not drawn) | 1.12 ± 0.096 | 1.09 ± 0.089 | 0.885 ± 0.047 | 1.09 ± 0.057 | 1.14 ± 0.079 | 1.14 ± 0.34 | 0.976 (active) |
| CC1(C)CC(=O)C2=C(C1)OC(N)=C(C#N)C21CCCC1 | 1.04 ± 0.18 | 0.94 ± 0.08 | 0.933 ± 0.072 | 0.91 ± 0.025 | 1.13 ± 0.15 | 1.3 ± 0.13 | 1 (active) |
| CCCC1CCC(c2ccc(C(=O)NNC(=O)c3ccc(C4CCC(CCC)CC4)cc3)cc2)CC1 (stereo not drawn) | 0.984 ± 0.059 | 1.01 ± 0.07 | 0.936 ± 0.059 | 0.898 ± 0.035 | 1.43 ± 0.11 | 1.13 ± 0.21 | 1.01 (active) |
| O=C(Oc1ccc(C=Nc2ccc([N+](=O)[O-])cc2)cc1)c1ccccc1 | 0.769 ± 0.061 | 0.967 ± 0.089 | 0.978 ± 0.056 | 0.713 ± 0.025 | 0.985 ± 0.12 | 1.12 ± 0.29 | 0.998 (active) |
| O=C(O)CCCCCN1C(=O)c2cccc3cccc(c23)C1=O | 0.97 ± 0.055 | 1.05 ± 0.094 | 0.948 ± 0.06 | 0.989 ± 0.05 | 1.35 ± 0.092 | 1.11 ± 0.1 | 1.01 (active) |
